Experimental data from PubChem BioAssay (NCATS).
Inconclusive results are not listed. Values without a mark were called inactive. Active and inactive are the calls of the source. Calls follow the shape of the dose curve; as a rule, active = well fitted cell-killing curve with a large enough effect; inconclusive = small, poorly fitted or top-dose-only effect, or effect the other way; inactive = flat fitted curve, though single readings scatter.

System: Tov112D
Assay: Primary qHTS to identify gynecologic anti-cancer compounds using libraries of approved drugs and bioactive compounds (AID 1345084); also: nearly all actives have a fitted effect of over 55% in size
Details: Gynecologic cancer cell panel viability, ATPlite luminescence, 48 h; series mostly up to 57.5 µM; activity change, negative = cytotoxicity: at the top concentration
Procedure, shortened: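 Luminescence from the ATPlite ATP-monitoring reagent indicates viable cell number; lower signal means cytotoxicity. Cells received compound 16 h after seeding and were exposed for 48 h across five concentrations.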
% is scaled to controls: 0 for no effect and ±100 for the full control effect; potency is read from the fitted curve at half-maximal effect.

Compound	activity change, negative = cytotoxicity	Potency
Cn1ncc(Cl)c1-c1cc(C(=O)NC(CN)Cc2ccc(F)c(F)c2)oc1Cl (centres undefined)	-26.4%	
C[C@H](Oc1cc(-n2cnc3ccc(CN4CCN(C)CC4)cc32)sc1C(N)=O)c1ccccc1C(F)(F)F		7.94 µM (active)
C=C1C(=O)OC2/C=C(\C)CC/C=C(\C=O)C(OC)C(OC(=O)C(C)CC)C12 (centres undefined)	3.19% [at 38.5 µM]	
COc1cc(N2CCOCC2)ccc1NC(=O)c1csc(-c2cccnc2)n1	-7.45%	
Oc1cccc(C2NC(=S)Nc3cccc(F)c32)c1 (centres undefined)		10 µM (active)
Cn1cc(-c2ccc3c(c2)CCN3C(=O)Cc2cccc(C(F)(F)F)c2)c2c(N)ncnc21	-5.72%	
c1ccc(-c2ccc(CNc3nc(-c4ccccn4)nnc3-c3ccccc3)cc2)cc1		11.2 µM (active)
CN1CCN(c2ccc(OC(F)(F)F)c(Nc3ncc4c(n3)-c3c(c(C(N)=O)nn3CCO)CC4)c2)CC1		0.316 µM (active)
C=C1CC2OC(=O)C(COC)C2C(OC(=O)/C(C)=C\C)CC2(C)OC1=CC2=O (centres undefined)	-8.89% [at 38.5 µM]	
Oc1cccc(-c2c3nc(c(-c4cccc(O)c4)c4ccc([nH]4)c(-c4cccc(O)c4)c4nc(c(-c5cccc(O)c5)c5ccc2[nH]5)CC4)C=C3)c1	-20.7%	
COc1ccc(S(=O)(=O)N2CCC[C@H]2C(=O)Nc2cc(C)cc(C)c2)cc1	3.56%	
O=C(CN1C2=NCCN2c2ccccc21)c1ccc(-c2ccccc2)cc1	-13.7%	
C/C(=C\Cc1c(O)c(Cl)c(C)c(C=O)c1O)CC/C=C(\C)[C@H]1CC(=O)C(C)(C)O1	-27.2% [at 25.3 µM]	
C=C1C(=O)O[C@@H]2[C@H]3C(C)=CC(=O)C3=C(C)[C@@H](OC(=O)/C(C)=C\C)[C@H](O)[C@@H]12	-0.524% [at 38.5 µM]	
